Assay outcomes deposited in PubChem by National Center for Advancing Translational Sciences (NCATS).
Giardia FBPA inh = inhibitors of Giardia lamblia fructose-1,6-bisphosphate aldolase; A8B2U2; purified Giardia FBPA; Potency, µM (doses to about 59.6 µM), most hits filed as inhibitors; hit rate 0.71% among 290,000; note: nearly all actives have a fitted effect of over 55% in size
Target sequence (A8B2U2 whole entry, looked up): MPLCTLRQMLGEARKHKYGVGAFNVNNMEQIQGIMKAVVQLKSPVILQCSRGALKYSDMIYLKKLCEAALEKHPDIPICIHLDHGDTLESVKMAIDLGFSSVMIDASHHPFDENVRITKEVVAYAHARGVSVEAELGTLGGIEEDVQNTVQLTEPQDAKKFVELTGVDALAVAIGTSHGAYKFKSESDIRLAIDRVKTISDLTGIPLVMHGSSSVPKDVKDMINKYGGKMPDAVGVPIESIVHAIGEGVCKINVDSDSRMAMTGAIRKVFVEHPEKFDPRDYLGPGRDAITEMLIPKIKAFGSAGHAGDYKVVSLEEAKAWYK
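Giardia FBPA (40 nM reagent) was preincubated 10 min at RT with compound (up to 57.5 uM final), then substrate plus GAPDH/TPI/NAD/arsenate coupling system with diaphorase/resazurin was added; resorufin fluorescence (525/598 nm) was read after 20 min.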
Tb PYK inh = blocks Trypanosoma brucei pyruvate kinase; TbPYK enzyme, Kinase-Glo Plus ATP luminescence, 45 min; hit rate 0.12% among 410,000; Q57TT1; AID 624173; Potency, µM (doses to about 76.8 µM), actives largely listed as inhibitors; note: nearly all actives have a fitted effect of over 50% in size
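Screened from lowest to highest concentration, compounds were pinned into TbPYK/substrate mixtures, and ADP (130 uM final) was added. Plates sat at room temperature for 45 min prior to Kinase-Glo Plus detection by luminescence.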
Sm TGR inh = S. mansoni TGR enzyme inhibition. Q962Y6. purified TGR, DTNB reduction, TNB absorbance 405 nm. Potency, µM (doses to about 114 µM), most hits filed as inhibitors. hit rate 3% among 360,000. AID 485364; note: nearly all actives have a fitted effect of over 60% in size
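Kinetic colorimetric format: TGR-catalysed, NADPH-driven DTNB reduction monitored via TNB absorbance. Enzyme dispensed at 20 nM; compound exposure 15 min at room temperature before reaction start.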
CHX counter = counter-screen for Shiga toxin inhibitors: cycloheximide protein synthesis inhibition | cell reporter, cycloheximide protein synthesis inhibition counterscreen | max response, % | hit rate 12% among 300,000; in the data active = max response mostly above about 13%, no sharp cut-off; inactive = mostly below about 14%; note: read at 38.3 µM for the half of the compounds with a filed dose
LmPK inh = LmPK (Leishmania mexicana) enzyme inhibition | Potency, µM (top dose mostly 57.5 µM), usual class: inhibitors | Q27686 | purified LmPK, Kinase-Glo ATP luminescence, 1 h | hit rate 0.37% among 290,000
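Pyruvate kinase activity monitored as ATP production (luciferase luminescence). Conditions: 0.1 nM enzyme, 0.5 mM PEP, 0.1 mM ADP, 1 h, RT; normalized against uninhibited and no-enzyme wells.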
Shiga toxin inh = blocks Shiga toxin action in Vero cells; AID 2315; hit rate 9.2% among 290,000; inhibition, % at 38.7 µM; Vero cells, Shiga toxin protein synthesis inhibition reporter; in the data active = inhibition mostly above about 28%, no sharp cut-off; inactive = mostly below about 43%
A number is an active result; - = inactive; ? = inconclusive; . = no result given; + = active, no number. The full list was thinned out, with hits kept by preference. Unless noted, calls come from the whole dose curve; as a rule, active = well fitted curve in the direction sought with a large enough effect; inconclusive = small, poorly fitted or top-dose-only effect, or another doubt; inactive = no such curve, though single readings can be large; an effect the other way counts as inactive or inconclusive.

SMILES | Giardia FBPA inh | Tb PYK inh | Sm TGR inh | CHX counter | LmPK inh | Shiga toxin inh
COc1ccc(Cl)cc1NC(=S)NCc1ccccn1 | - | - | - | - | - | -
CS(=O)(=O)c1ccccc1-c1nc(-c2ccc(C(F)(F)F)cc2)no1 | - | - | - | 21.3 | - | 59.6
COc1cc(OC)cc(C(=O)NC(=S)NCc2ccco2)c1 | - | - | ? | - | - | -
Cc1ccc(/C=c2\sc3nc(-c4ccccc4Br)nn3c2=O)o1 | - | - | 45µM | - | - | -
Cc1ccc(Oc2c(C(F)(F)F)oc3cc(OCC(=O)NC4CCCCC4)ccc3c2=O)cc1 | . | - | - | . | . | .
O=C(Nc1ccccc1)N1CC[C@@]2(CCCN(C(=O)c3csnn3)C2)C1 | - | - | . | . | . | .
O=C1CC(=O)N(Cc2ccco2)C(=S)N1 | - | - | 1.8µM | - | - | -
O=C(CN(C(=O)CCC(=O)Nc1nccs1)c1ccccc1F)NCc1ccc(F)cc1 | - | - | - | - | - | -
CC(=O)N1CCN(S(=O)(=O)c2cccc(C(=O)Nc3ccc4c(c3)CCC4)c2)CC1 | - | - | - | - | - | -
Cc1c2oc3c(C)ccc(C(=O)N[C@@H]4C(=O)N[C@@H](C(C)C)C(=O)N5CCC[C@@H]5C(=O)N(C)CC(=O)N(C)[C@@H](C(C)C)C(=O)O[C@H]4C)c3nc-2c(C(=O)N[C@@H]2C(=O)N[C@@H](C(C)C)C(=O)N3CCC[C@@H]3C(=O)N(C)CC(=O)N(C)[C@@H](C(C)C)C(=O)O[C@H]2C)c(N)c1=O | - | . | . | . | . | .
Cc1ccc(C(=O)c2ccccc2C(=O)OCC(=O)Nc2ccc(SC(F)F)cc2)cc1 | - | - | - | 16 | - | -
O=C(COC(=O)COc1ccccc1)NC1CCCC1 | . | - | - | . | . | .
CC(=O)Nc1ccc(CC(=O)Nc2ccc3c(c2)OC2(CCCC2)O3)cc1 | . | - | . | . | . | .
O=C(Nc1ccc2c(c1)CCC2)c1ccc(F)cc1 | - | - | - | 30 | - | -
CN(C)/N=C/c1ccc(OS(=O)(=O)c2ccccc2)cc1 | - | - | - | 47 | - | 64
CCOC(=O)c1c(NCc2ccc3c(c2)OCO3)c2ccccc2[nH]c1=O | - | - | - | 19.2 | - | -
COc1ccc(N=C2S/C(=C\c3ccc(N4CCOCC4)o3)C(=O)N2CCc2c[nH]c3ccccc23)cc1 | - | . | 13µM | - | - | -
COc1cc(OC)cc(C(=O)Nc2ccc3nc4n(c(=O)c3c2)CCCCC4)c1 | - | - | - | 46.3 | - | 49.4
CCc1cccc(NC(=O)CSC2=NS(=O)(=O)c3ccccc32)c1 | - | ? | 3.16µM | - | 15.8µM | -
CCC(C(=O)NCc1cccs1)n1nc(C)n2c(cc3occc32)c1=O (configuration not stated) | - | - | - | - | - | -
O=C(c1cc2cc3ccc(Cl)cc3nc2o1)N1CCCCCC1 | - | - | - | 21 | - | 79
Cc1cc(C)n2nc(-c3cnn(C)c3C(F)(F)F)cc2n1 | - | - | - | - | - | -
Cc1cccc(N(C(=O)C(F)(F)F)C(C(=O)NC2CCCCC2)c2cccs2)c1 (configuration not stated) | - | - | - | - | - | -
CCC(=O)Nc1ccc(O)cc1 | . | - | . | . | . | .
COc1ccccc1CNC(=O)c1oc2ccc(S(=O)(=O)N3CCCCC3)cc2c1C | . | - | - | . | . | .
SMILES | Giardia FBPA inh | Tb PYK inh | Sm TGR inh | CHX counter | LmPK inh | Shiga toxin inh
COc1ccc(OCC(=O)Nc2nccs2)cc1 | - | - | - | - | 25µM | -
O=C(CSc1ncccn1)N1CCCc2ccccc21 | - | - | - | 11 | - | -
CN(C)c1oc(-c2ccc(COc3ccccc3)o2)nc1C#N | . | - | - | . | . | .
Cc1ccc(S(=O)(=O)N/N=C\c2cn(-c3ccccc3)nc2-c2ccccc2)cc1 | - | - | - | 20 | - | -
Clc1ccc(/C=N/Nc2nnc(Cl)c3ccccc23)cc1 | - | - | - | 18 | - | 55
COc1ccnc(NCc2ccc(Cl)cc2)c1C#N | - | - | - | 27 | - | 56
CCOC(=O)[C@]12CCC=C1N(Cc1ccc(Cl)cc1Cl)C(=O)[C@H](CC(=O)NCCc1ccccc1OC)C2 | . | - | . | . | . | .
O=C(CSc1nccn1Cc1ccccc1)NCc1ccccc1Cl | . | - | - | . | . | .
